Test [1] has as its target T1, Aspartate--tRNA(Asp/Asn) ligase (Mycobacterium tuberculosis (strain ATCC 25618 / H37Rv)) (UniProt P9WFW3). Further: in the data most compounds retested in dose-response had high values.
T1 sequence (whole entry): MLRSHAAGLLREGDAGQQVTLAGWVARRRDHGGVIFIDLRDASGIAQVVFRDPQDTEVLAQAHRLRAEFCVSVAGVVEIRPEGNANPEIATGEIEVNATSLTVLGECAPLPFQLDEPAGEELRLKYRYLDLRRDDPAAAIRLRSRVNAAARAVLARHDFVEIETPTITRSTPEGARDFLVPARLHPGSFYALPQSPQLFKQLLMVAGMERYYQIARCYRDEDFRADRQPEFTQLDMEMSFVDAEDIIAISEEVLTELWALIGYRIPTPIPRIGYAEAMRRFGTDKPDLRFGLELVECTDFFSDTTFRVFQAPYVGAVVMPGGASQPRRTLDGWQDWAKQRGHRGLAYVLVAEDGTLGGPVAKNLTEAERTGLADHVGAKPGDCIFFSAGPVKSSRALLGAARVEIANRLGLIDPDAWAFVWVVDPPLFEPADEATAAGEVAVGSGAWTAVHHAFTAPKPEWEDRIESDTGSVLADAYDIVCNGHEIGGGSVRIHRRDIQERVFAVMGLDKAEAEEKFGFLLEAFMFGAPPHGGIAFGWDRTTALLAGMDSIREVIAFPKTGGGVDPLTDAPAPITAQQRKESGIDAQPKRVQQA
Put plainly: Assay for Asp RNA synthetase-1 from Mycobacterium tuberculosis. Type of test: functional. Set-up: scale not given: direction of the effect not stated beside the values. The following applies: 30 µM.

Test [2] concerns the target Shiga toxin 2 (Escherichia coli O157:H7) (UniProt P09385+P09386). The test can be described thus: E. coli 0.157:H7 Shiga Toxin SOP - stx2 screening assay. The test is classed as functional. Set-up: scale not given: direction of the effect not stated beside the values. The following applies: 30 µM.

`CC(C)c1ccc(C(O)Cn2c(=O)c(C#N)cn(C3CC3)c2=O)cc1` (stereo not given): the values for the Percent Effect in test [1] and in test [2] were 2.61% and 14.3%, respectively.

Take `O=C(Nc1cnccn1)[C@@H]1COC[C@H]2CN(C3CCCC3)C[C@H]21`: the Percent Effect in test [1] is -5.7%; in test [2], 18%.

For `COC[C@]12COC[C@H]1CN(Cc1cc(OC)cc(OC)c1)C2`, the Percent Effect in test [1] was -1.51%; in test [2] it was -6.3%.

On to `CN(C)Cc1nnc(C2CCN(c3nccc(N)n3)CC2)n1C1CC1`, for which the Percent Effect in test [1] is 2.12%; in test [2], -41.2%.

On to `CC(C)N(C)C(=O)CN1CCCC(c2ccc(C(=O)O)cc2)C1` (stereo not given), for which the Percent Effect in test [1] is -0.982%; in test [2], 5.69%.

Take `COc1ccc(-n2ccc(C(=O)N3CCC(C(N)=O)C3)n2)cc1` (stereo not given): the Percent Effect is 1.17% in test [1] and 19.6% in test [2].

Turning to `O=C(NCCNc1ncccn1)N1CCN(Cc2cccnc2)CC1`, the Percent Effect was 6.28% in test [1] and -6.42% in test [2].

With `O=C(NCc1nnc2n1CCCC2)N1CCc2ccccc2C1`, the Percent Effect is 1.56% in test [1] and -5.06% in test [2].

Take `Cc1nc(CN2CCCC(CCNS(C)(=O)=O)C2)c[nH]1` (stereo not given): the Percent Effect in test [1] was -4.89%; in test [2] it was 13%.

Regarding `O=C(Cn1cccnc1=O)NCCc1ccc2c(c1)OCCO2`, the Percent Effect in test [1] was 2.57%; in test [2], -33.8%.

As to `Fc1ccc2[nH]c(C3CCCN3CCc3ccccn3)nc2c1` (stereo not given), the Percent Effect in test [1] was 7.64%; in test [2] it was -16.2%.

Turning to `CO[C@H]1CCN(C(=O)Cc2ccccn2)[C@H]1Cc1ccncc1`, the Percent Effect in test [1] was 3.54%; in test [2], -1.46%.

Take `CCc1nnc(CN(C)c2nc(C3CCCC3)nc3c2cnn3C)o1`: the Percent Effect in test [1] is -4.57%; in test [2], 13.2%.

Regarding `Cc1cc(C(=O)N2CCC(c3nccn3Cc3ccncc3)CC2)no1`, the Percent Effect came out at 10.1% in test [1] and 4.34% in test [2].

Consider `CCc1ccsc1C(=O)N1CCN(C(=O)CC(F)(F)F)CC1`, for which the figures for the Percent Effect in test [1] and in test [2] were -0.116% and -16.6%, respectively.

Consider `COC(=O)c1cccc(C(=O)N2CCN(c3ccccc3F)CC2)n1`, for which the Percent Effect in test [1] is -0.801%; in test [2] it was -16.2%.

In the case of `CNC(=O)N1CC[C@H]2N(C)CC[C@@]2(C(=O)Nc2ccccc2)CC1`, the Percent Effect in test [1] is -8.12%; in test [2], 15.9%.

Consider `CC(C)Nc1ccc2nc(C3CCN(C(C)C)CC3)nn2c1`, for which the values for the Percent Effect in test [1] and in test [2] were -0.549% and -8.89%, respectively.

Consider `CC(C)(C)c1ncc2c(n1)CN(C(=O)c1ccncc1)C2`, for which the Percent Effect in test [1] was 2.51%; in test [2], -10.4%.

In the case of `O=C(NCC1CC1)c1nc(COc2ccc3c(c2)OCO3)no1`, the Percent Effect was -5.11% in test [1] and -58.6% in test [2].

As for `CC(C)N(C)Cc1nnc2n1CCCN(C(=O)c1ccco1)C2`, the Percent Effect is 1.27% in test [1] and -12.8% in test [2].

Take `CS(=O)(=O)N1CCOCC2(CCN(C(=O)c3cccnc3)CC2)C1`: the Percent Effect in test [1] was -2.76%; in test [2] it was -13.1%.

With `O=C(CC1CCCC1)NCCn1ccc(-c2ccccn2)n1`, the Percent Effect in test [1] was -4.3%; in test [2] it was -5.4%.

For `CN(C)c1cc(CNC(=O)c2ccc(F)cc2F)ccn1`, the figures for the Percent Effect in test [1] and in test [2] were -4.92% and -51.7%, respectively.

Turning to `CSc1sc(NC(=O)Cc2c(C)nc(C)[nH]c2=O)nc1C`, the Percent Effect in test [1] is -2.08%; in test [2], -7.28%.

In the case of `CN(C)Cc1ccc(C2CCCCN2C(=O)c2cccc(CO)n2)cc1` (stereo not given), the Percent Effect in test [1] was -3.06%; in test [2], 0.431%.

For `Cc1nnc2n1CCN(C(=O)c1cc(C)n(-c3ccccn3)c1C)C2`, the Percent Effect in test [1] is 4.19%; in test [2] it was 32.2%.

Consider `O=C1CCC2(CCCN(C(=O)c3cscn3)C2)CN1CCc1c[nH]cn1` (stereo not given), for which the Percent Effect in test [1] was 3.83%; in test [2], -12.3%.

With `CN(Cc1ccc(F)cc1)C(=O)CN1CCOC(Cn2cncn2)C1` (stereo not given), the Percent Effect was 3.63% in test [1] and -0.222% in test [2].

In the case of `c1cc(C2CCCN2Cc2nnnn2C2CC2)cs1` (stereo not given), the figures for the Percent Effect in test [1] and in test [2] were -4.43% and 5.22%, respectively.

Consider `CC(Oc1ccccc1C(F)(F)F)C(=O)NCCC(=O)N(C)C` (stereo not given), for which the Percent Effect in test [1] was -1.14%; in test [2] it was 8.25%.

Regarding `Cc1noc(C)c1CN1CC[C@H]2OCC[C@@H](C(=O)N3CCCO3)[C@@H]2C1`, the Percent Effect in test [1] is -1.14%; in test [2] it was -15.4%.

As for `Cn1cnnc1C1CCCN(C(=O)NCc2cc[nH]n2)C1` (stereo not given), the Percent Effect in test [1] was found to be 4.95%; in test [2], 12.3%.

Take `COc1ncc(C2(O)CCN(Cc3ccccc3O)CC2)c(OC)n1`: the figures for the Percent Effect in test [1] and in test [2] were -1.78% and -22.9%, respectively.

`Cc1cnc(C(=O)N2CCCC(n3ccnc3C)C2)cn1` (stereo not given): the Percent Effect in test [1] is -3.23%; in test [2], -18.1%.

Take `CCn1cc(N2Cc3nc(N4CCOCC4)ncc3C2=O)cn1`: the Percent Effect in test [1] is -3.92%; in test [2], -20.5%.

In the case of `Nc1nccc(-c2c[nH]nc2C2CCCCC2)n1`, the Percent Effect in test [1] is 6.92%; in test [2], -26.9%.

`O=C(NC1CC1)[C@H]1CC[C@@H]2[C@@H](CCN2c2ncc(F)cn2)O1`: the Percent Effect in test [1] is -4.13%; in test [2], -23%.

For `CN(C)C(=O)CC1CC2(CCN(C(=O)N(C)C)CC2)Oc2ccccc21` (stereo not given), the Percent Effect is 1% in test [1] and -12.4% in test [2].

Take `Cc1ccc(C(=O)N2Cc3c(CN4CCCCC4)nn(C)c3C2)cc1C`: the Percent Effect in test [1] is 4.62%; in test [2] it was -4.53%.

Regarding `Cn1nc(CNC(=O)c2nc3ccccc3s2)c2c1CCOC2`, the Percent Effect in test [1] was -0.335%; in test [2], 1.68%.

Consider `COCCCN(C)Cc1nc2c(cnn2C)c(=O)[nH]1`, for which the results for the Percent Effect in test [1] and in test [2] were -1.71% and -15.2%, respectively.

Take `CN(C)C(=O)CC1CC2(CCNCC2)c2cc(F)ccc21` (stereo not given): the Percent Effect in test [1] amounted to 2.15%; in test [2], 1.21%.

As for `Cc1cc(C(N)=O)ccc1NC(=O)c1nc(N2CCCC2)ncc1Cl`, the Percent Effect in test [1] is 1.84%; in test [2], -35.5%.

As for `Cc1cnn(CC2CCCN2C(=O)c2ccc(OC(C)C)nc2)c1` (stereo not given), the figures for the Percent Effect in test [1] and in test [2] were -4.48% and -35%, respectively.

As for `Cc1ccc2c(ccn2CC(=O)NC[C@@H]2CCCN3CCCC[C@H]23)c1`, the Percent Effect in test [1] was 2.12%; in test [2] it was -7.12%.

Turning to `CC(=O)N1CCN(C(=O)CCCc2nc(C(C)C)no2)CC1`, the Percent Effect in test [1] is 5.17%; in test [2] it was -7.36%.

As to `COC(=O)c1sccc1S(=O)(=O)N1CCC(Oc2cccnn2)CC1`, the Percent Effect in test [1] is -2.42%; in test [2] it was -7.45%.

For `CC(=O)N1CCc2c(nc(-c3ccncc3)nc2N(C)CC(O)CO)C1` (stereo not given), the figures for the Percent Effect in test [1] and in test [2] were -1.07% and 5.83%, respectively.

With `Cc1cc(F)c(S(=O)(=O)NCCCN2CCC(O)CC2)cc1F`, the results for the Percent Effect in test [1] and in test [2] were 11.3% and -69.6%, respectively.

The record behind these values is ChEMBL document CHEMBL3988442, “University of Dundee, Small-Polar-MMV Screening Library” (2021).
